Assay results as given in PubChem BioAssay (NCATS).
Inconclusive results are not listed. The source made the active and inactive calls. The call rests on the fitted dose curve; in most records, active means well fitted inhibition curve with a large enough effect; inconclusive means small, poorly fitted or top-dose-only effect; inactive means flat fitted curve, though single readings scatter.

Test system: HaCat
Assay: Cytotoxic Profiling of Annotated Libraries Using Quantitative High-Throughput Screening (AID 1296008); further: nearly all actives have a fitted effect of over 60% in size
Details: Five cell lines viability, CellTiter-Glo ATP luminescence, 48-72 h; max response: active compounds read low
Outline: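 Cytotoxicity was measured as CellTiter-Glo ATP luminescence, read after 10 min at room temperature. Compound treatment of the cells lasted 48 or 72 hr at 37 degrees Celsius in a qHTS format.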

Structure (SMILES) | outcome
C1=Cc2ccccc2C(=C2CCN(CCCCc3nn[nH]n3)CC2)c2ccccc21 | inactive
COc1c(CCC(=O)O)cccc1O[C@@H]1O[C@H](CO)[C@@H](O)[C@H](O)[C@H]1O | inactive
CC(=O)OCC(=O)[C@@]12O[C@@H]1C[C@H]1[C@@H]3CC=C4C[C@@H](O)CC[C@]4(C)[C@H]3CC[C@@]12C | inactive
O=C(O)c1cc(N(Cc2ccc(C3CCCCC3)cc2)C(=O)c2ccc(Oc3ccccc3)cc2)ccc1O | inactive
COc1ccc(CCO[C@@H]2O[C@H](CO[C@H]3OC[C@](O)(CO)[C@H]3O)[C@@H](OC(=O)/C=C/c3ccc(O)c(O)c3)[C@H](O[C@@H]3O[C@@H](C)[C@H](O)[C@@H](O)[C@H]3O)[C@H]2O)cc1OC | inactive
COc1ccc(S(=O)(=O)Nc2cc(Cl)cc(Cl)c2OC)cc1N1CCNCC1 | inactive
COC(=O)c1ccc2c(c1)[nH]c1ncnc(NCCCN3CCCCC3)c12 | inactive
CN1CCN(C2=Nc3ccccc3Nc3ccc(OS(=O)(=O)C(F)(F)F)cc32)CC1 | inactive
CC[C@H](C)/C=C(C)/C=C/C1=CC2=CC(=O)[C@]3(C)OC(=O)[C@@H](C(C)=O)[C@@H]3C2=CO1 | inactive
CN1CC[C@@H](c2c(O)cc(O)c3c(=O)cc(-c4ccc(C(F)(F)F)cc4Cl)oc23)[C@@H]1CO | inactive
CC(=O)O[C@@H]1CC[C@@]2(C)C(CC[C@]3(C)C2[C@H](O)C=C2[C@H]4[C@@H](C)[C@H](C)CC[C@]4(C)CC[C@]23C)[C@@]1(C)C(=O)O (some centres undefined) | inactive
COc1cc(/C=C2\CC[C@H]3COC[C@@H](c4cc(F)c(F)c(F)c4)N3C2=O)ccc1-n1cnc(C)c1 | inactive
CC/C=C\CC1C(=O)C=CC1(CCCCC1CCC(=O)O1)OC(C)=O (centres undefined) | inactive
O=C(Nc1cccnc1)c1cc(-c2ccnc(F)c2)ccc1OCc1ccccc1 | inactive
C/C=C(\C)C(=O)OC1C[C@@]2(COC(C)=O)O[C@H]2/C=C\[C@@]2(C)O[C@@H]2[C@H]2OC(=O)C(COC(C)=O)=C12 (some centres undefined) | inactive
CCC/C=C/C=C/C1CC(O)C2(O)C(=O)OCC12 (centres undefined) | inactive
C=C1C(=O)O[C@@H]2[C@H]1CC[C@H](C)[C@]1(CCC(=O)O1)C2(C)O (some centres undefined) | inactive
CCN(Cc1ccccc1)C(=O)Cn1c(=O)n(C)c2cnc(-c3ccccc3)nc21 | inactive
CC#CCn1c(N2CCCC(N)C2)nc2c1c(=O)n(Cc1nc(C)c3ccccc3n1)c(=O)n2C (centres undefined) | inactive
O=C1COC2(CCN(S(=O)(=O)c3ccc(-c4ccc5cccnc5c4)cc3)CC2)CN1C1CC1 | inactive

Structure (SMILES) | outcome
NS(=O)(=O)c1ccc(NC(=O)Nc2ccc(F)cc2)cc1 | inactive
COC(=O)C(Cc1ccc(OCCn2c(=O)sc3cc(C(=O)c4ccccc4)ccc32)cc1)C(=O)OC | inactive
CC(C)(C)NC(=O)[C@H]1CC[C@H]2[C@@H]3CC[C@H]4NC(=O)CC[C@]4(C)[C@H]3CC[C@]12C | inactive
CC(=O)c1c(C)cc2cccc(O)c2c1O[C@@H]1O[C@H](CO)[C@@H](O)[C@H](O)[C@H]1O | inactive
O=C([C@@H](Cc1cccc(C(F)(F)F)c1)NS(=O)(=O)c1cc(F)c2c(c1)CCNC2)N1CCCC1 | inactive
CC(C)(F)CC(NC(c1ccc(-c2ccc(S(C)(=O)=O)cc2)cc1)C(F)(F)F)C(=O)NC1(C#N)CC1 (centres undefined) | inactive
COC(=O)C[C@H]1C(C)(C)[C@H](OC(=O)c2ccccc2)C2CC3=C4CC(=O)O[C@@H](c5ccoc5)[C@]4(C)CCC3[C@@]1(C)C2=O (some centres undefined) | inactive
Cc1cccc(N2CCN(C(=O)c3cc(S(=O)(=O)N(C)C)ccc3N3CCCC3)CC2)c1C | inactive
Fc1ccc2c(CCNCc3cccc(OCC(F)(F)C(F)F)c3)c[nH]c2c1 | inactive
C=C1CC[C@H]2C(=C)CC[C@H]3C(=C)C(=O)O[C@@H]3[C@@H]12 | inactive
CCCCC1CCC(c2nc(-c3ccncc3)no2)CC1 (centres undefined) | inactive
COC1C=C(C)C(O)(CO)C2(C)CCCC(C)(C)C12 (centres undefined) | inactive
CC(C)OC(=O)N1CCC(Oc2ncnc3c2cnn3-c2ccc(S(C)(=O)=O)cc2F)CC1 | inactive
CC(=O)O[C@@H]1CC2C(C)(C)C(=O)C=C[C@]2(C)C2CC[C@@]3(C)[C@H](c4ccoc4)OC(=O)[C@H]4O[C@]43[C@@]21C (some centres undefined) | inactive
O=C(NCC1CCN(Cc2cccc(Cl)c2)CC1)[C@@H]1CCCN(c2ncnc3c2nc2n3CCCC2)C1 | inactive
CC(C)(Cc1nc(-c2ccc(O)cn2)no1)C(=O)NC1=C(C(=O)O)CCCC1 | inactive
CCCN(CCc1ccsc1)C1CCc2c(O)cccc2C1 (centres undefined) | inactive
COc1cc(F)c(C(C)C)cc1-c1ccc(C(F)(F)F)cc1CN1C(=O)OC(c2cc(C(F)(F)F)cc(C(F)(F)F)c2)C1C (centres undefined) | inactive
COC(=O)/C=C/C=C/C(=O)OC1C=C2COC(=O)C2(O)C2(C)CCCC(C)(C)C12 (centres undefined) | inactive
